Source: PubChem BioAssay (The Scripps Research Institute Molecular Screening Center)
Hits are enriched below; roughly 4.1% of the tested compounds scored in any of these assays.
ssDAF-12 act – activators of S. stercoralis DAF-12 nuclear receptor. 1% of 370,000 active. activation, % at 6.8 µM. AID 652126. HEK293 ssDAF-12/GRIP1 lit1-tk-luc reporter, luminescence; % of 3 µM dafachronic acid response;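 active means activation above the mean over all tested compounds plus 3 SD, cut at about 0.9% in these data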;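 further: 0% = DMSO-only wells and 100% = 3 µM delta7-dafachronic acid wells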
DAX1 inh-1 – blocks DAX1 repression of SF-1 activated StAR promoter | HEK293T StAR-luciferase reporter, SF-1/DAX-1 repression relief | inhibition, % at 6.8 µM | 1.1% of 370,000 active;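 active means inhibition above the mean over all tested compounds plus 3 SD, cut at about 3.6% in these data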;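 further: 0% = DAX-1 cells with DMSO and 100% = cells lacking DAX-1 with DMSO; higher inhibition means more luminescence from relief of DAX-1 repression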
hgDAF12 agonist – hgDAF-12 agonism, primary luciferase screen; HEK293 GAL4-hgDAF12 UAS-luciferase reporter, agonist luminescence; normalized to butyrate control; activation, % at 6.8 µM; 1.8% of 370,000 active;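 active means activation above a cutoff set at the mean of all screened compounds plus 3 SD, cut at about 10% in these data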;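 further: 0% = DMSO wells and 100% = sodium butyrate wells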
DAX1 inh-2 – inhibitors of human orphan nuclear receptor DAX1 (NR0B1). AID 504766. HEK293 Gal4-DAX1 luciferase reporter, luminescence. inhibition, % at 6.75 µM. P51843. 0.99% of 340,000 active;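 active means inhibition above the mean over all tested compounds plus 3 SD, cut at about 4.2% in these data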;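 further: 0% = DAX1-transfected cells with DMSO and 100% = empty-vector control cells with DMSO; inhibition shows as a rise in luminescence from relieved DAX1 repression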
Target sequence (P51843 207-470 limits assumed): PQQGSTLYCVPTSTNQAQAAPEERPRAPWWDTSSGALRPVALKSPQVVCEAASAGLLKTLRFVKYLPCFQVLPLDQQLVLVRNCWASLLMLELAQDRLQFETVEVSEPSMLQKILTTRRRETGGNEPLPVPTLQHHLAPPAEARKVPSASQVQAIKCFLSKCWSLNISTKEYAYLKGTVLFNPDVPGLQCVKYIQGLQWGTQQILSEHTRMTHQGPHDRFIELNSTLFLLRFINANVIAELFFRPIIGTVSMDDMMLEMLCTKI
hcDAF-12 act – activates DAF-12 receptor from parasite H. contortus | HEK293 hcDAF-12 lit1-tk-luc reporter, luminescence; 0% DMSO, 100% Δ7-dafachronic acid | activation, % at 6.8 µM | 1.4% of 370,000 active;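 active means activation above the mean of all tested compounds plus 3 SD, cut at about 5.5% in these data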;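 further: 100% = response to 3 µM Δ7-dafachronic acid high control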
* = called active by the depositor; · = not tested or not shown.

SMILES | ssDAF-12 act | DAX1 inh-1 | hgDAF12 agonist | DAX1 inh-2 | hcDAF-12 act
O=C(Nc1nc2ccccc2[nH]1)c1cc(F)cc(F)c1 | 1 | 2 | 10 | 1 | 5.6*
CN(CCc1ccccc1)C(C(=O)Nc1ccc2c(c1)OCCO2)c1ccnc2ccccc12 (stereo unspecified) | -2 | -2 | 3 | · | 0
Cc1ccc(S(=O)(=O)N(C)c2ccc(C(=O)NCCc3ccccc3)cc2)cc1 | 0.9* | 2 | 6 | -1 | 1
CCOc1ncccc1C(=O)OCC(=O)Nc1c(C)cc(C)cc1C | 0 | 0 | -1 | 0 | -1
CC(=O)Nc1ccc(/C(C)=N/NC(=O)c2ccc(F)cc2)cc1 | -1 | 0 | 5 | 0 | -1
CC(=O)Nc1cc2c(cc1Cl)-c1ccccc1C2 | 0 | 3 | 9 | 3 | 4
Cc1nnc(-c2cccc(C(F)(F)F)c2)nc1N1CCOCC1 | -2 | 4.3* | 1 | -1 | 1
Cc1cc(SCC(=O)c2cc3ccccc3o2)nc2ccccc12 | 1.1* | 1 | 4 | 0 | 5
COc1ccc(Nc2ncnc3ccccc23)cc1 | -1 | 1 | 9 | 1 | 1
Fc1ccc(CNCC2CCCO2)cc1 (stereo unspecified) | -1 | 0 | -1 | 4.3* | 0
O=C(Nc1nc(-c2ccc(F)c(F)c2)cs1)c1ccc(OCC2CCCO2)cc1 (stereo unspecified) | -1 | 0 | -2 | -1 | -1
S=C(c1ccc(-c2ccccc2Cl)o1)N1CCCCC1 | 1 | 3 | 12* | 1 | 3
COc1cccc2sc(Nc3nnc(-c4cccs4)o3)nc12 | 0 | 0 | 6 | -1 | 4
OCC1OC(n2cnc3c(SCc4ccccc4)ncnc32)C(O)C1O (stereo unspecified) | -1 | 1 | 0 | 1 | 0
CC(C)c1ccc(C2c3[nH]c4ccccc4c3C[C@H]3C(=O)N(c4ccccc4C(=O)N4CCC(C(=O)O)CC4)C(=O)N23)cc1 (stereo partly specified) | -1 | 0 | 4 | 3 | 5.8*
Cc1c(/C=C(\CC(=O)O)c2nc3ccccc3s2)cc(C#N)n1C | -1 | 0 | 2 | 1 | 5.6*
O=C1CCC[C@H]2C[C@H](NCc3ccccc3F)CC[C@]23CCCN13 | -1 | · | 0 | · | 0
COC(=O)[C@]12C[C@H](CC(=O)NCc3cccc(C(F)(F)F)c3)C(=O)N(CCC3=CCCCC3)C1=C[C@H](C1CCCC1)O[C@@H]2C | -1 | -1 | 1 | · | -2
Cc1cccc(C)c1NC(=O)C(c1ccnc2ccccc12)n1c(=O)c(-c2ccco2)nc2ccccc21 (stereo unspecified) | -1 | -1 | 2 | · | -1
COc1c2c(cc3oc(=O)ccc13)OC(C)(C)C=C2 | -1 | 1 | 10 | 4 | 4
O=C(O)C(Cc1ccccc1)N1C(=O)c2cccc3cccc(c23)C1=O (stereo unspecified) | 1.7* | 0 | 1 | -1 | 4
Cc1csc(NC(=O)c2ccc(COc3cccc(F)c3)o2)n1 | -1 | 2 | 9 | · | 1
CC1=C(C(=O)Nc2ccccn2)C(c2ccc(N(C)C)cc2)n2ncnc2N1 (stereo unspecified) | 0 | 2 | 11* | 0 | 4
CC1(C(=O)NS(=O)(=O)c2ccc(Cl)s2)CCN1C(=O)Cc1ccc(Cl)cc1Cl (stereo unspecified) | -1 | 0 | -2 | · | 0
CCOc1ccc(-c2cn3ccccc3n2)cc1[N+](=O)[O-] | 0 | 1 | 11* | 2 | 1
SMILES | ssDAF-12 act | DAX1 inh-1 | hgDAF12 agonist | DAX1 inh-2 | hcDAF-12 act
O=C(/C=C/c1ccccc1)c1ccc2c(c1)OCCCCO2 | 0 | 2 | 12* | 2 | 4
CCCCN1C(=O)/C(=C2\SC(N3CCOCC3)=NC2=O)c2ccccc21 | 0 | 0 | 2 | 0 | 5.9*
CCc1cc(=O)oc2cc(C)cc(OCC(=O)N3CCC(C(=O)NC(C)C)(c4ccccc4)CC3)c12 | -1 | -1 | -3 | 0 | -3
CC(C)(C)c1ccc(/C=N/Nc2ccc(C(=O)O)cc2)cc1 | -2 | -2 | -15 | -4 | -5
Cc1cccc(C(=O)NCC(=O)OCC(=O)NC2CCCCCCC2)c1 | -2 | 2 | 0 | -1 | 1
Cc1ccc(NC(=O)CSc2ccccc2NC(=O)c2ccccc2)cc1Cl | 0 | 0 | 8 | 0 | 5.6*
Cc1ccc2nc3n(c(=O)c2c1)-c1cc2ccccc2cc1C(=O)NC3Cc1ccccc1 (stereo unspecified) | -1 | 3.9* | 2 | 0 | 0
Cc1ccc2c(c1)C(CS(=O)(=O)NC1CCCC1)NC2 (stereo unspecified) | -1 | 0 | -2 | · | 2
Cc1ccc(C(=O)Nc2ccc(Cl)cn2)cc1 | 0 | 2 | 12* | -2 | 3
CCOc1ccccc1NC(=S)N1CCC(NC(=O)C(C)(C)C)CC1 | -1 | -1 | 3 | 5.0* | 1
CC(C)(C)OC(=O)N1CCc2onc(-c3ccccc3[N+](=O)[O-])c2C1=O | -1 | 0 | -1 | · | -2
CCc1cccc2c(C(=O)CN3C(=O)NC4(CCCCC4)C3=O)c[nH]c12 | -2 | 3.9* | -8 | -1 | -1
O=C(/C=C(\Nc1ccccc1)c1ccccc1)c1ccccc1 | -1 | 2 | 1 | · | 1
NC(=O)C1CCN(C(=O)c2ccc3nc(N4CCCCC4)sc3c2)CC1 | 0 | 1 | 7 | 5.2* | 1
Cc1ccc(CNC(=O)C2CCC(=O)N(CCc3ccc(Cl)cc3)C2)cc1 (stereo unspecified) | -1 | -1 | 8 | 0 | 0
COc1ccc(OC[C@@H](O)CN2CCC(C(O)(c3ccccc3)c3ccccc3)CC2)cc1 | 0 | 1 | 4 | · | -2
Cc1nc2ccc(NC(=O)c3ccc(Cl)s3)cc2s1 | 0 | 4.1* | 9 | 4.9* | 0
Fc1ccc(-c2nc3ccc(Br)cn3c2Cc2ccccc2)cc1 | -1 | 2 | 3 | 2 | -1
Cc1nn(-c2ccccc2)c(N)c1N=O | -1 | 0 | 3 | · | 2
CC(C)NC(=O)C1C(c2ccccc2)=Nc2ccccc2N1C(=O)c1ccc(C(F)(F)F)cc1 (stereo unspecified) | 2.3* | -1 | 3 | · | 2
CCCCc1ccc(-c2noc(CCC(=O)NCC)n2)cc1 | -2 | · | -10 | · | -6
CC(C)c1ncc(CO)n1Cc1c(Cl)cccc1Cl | -1 | 0 | 2 | 1 | -2
COc1ccccc1Cc1c(-c2ccco2)nc2c3ccccc3ccn12 | 1 | 1 | 7 | · | 5.7*
COc1cccc(-c2cc3nc(NCc4cccnc4)n(C)c(=O)c3s2)c1 | 1.0* | 2 | 9 | · | 5
COc1ccc(Nc2cc(C)c3c(O)cccc3n2)cc1 | -1 | 0 | 12* | 1 | 1
COc1ccc(-c2nc3ccc([N+](=O)[O-])cc3[nH]2)cc1 | 1.8* | 4.5* | 19* | 2 | 6.3*
